From PubChem BioAssay AID1619 (SRMLSC, 2009)
The campaign covered roughly 220,000 compounds. About 830 (0.38%) were called active.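 Rule for the calls: active = compound inhibiting the enzyme by more than half at any dose during confirmatory dose-response retesting; inconclusive = strong single-dose inhibitors picked by rank but not retested; inactive = the rest.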 The list is a sample of the results. Measured potencies and affinities stand elsewhere.

molecular target: Leucine aminopeptidase (Plasmodium falciparum (isolate 3D7)) (UniProt Q8IL11); assay: P. falciparum M17LAP inhibitors, primary screen, biochemical, fluorogenic H-Leu-NHMec substrate, 1536-well (AID 1619); conditions: recombinant M17LAP, H-Leu-NHMec fluorogenic kinetic assay; at 30 µM; stronger effect = higher value;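 note: plate controls were full reaction with DMSO carrier for no effect and no enzyme background for full effect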
Sequence (Q8IL11 whole entry, looked up): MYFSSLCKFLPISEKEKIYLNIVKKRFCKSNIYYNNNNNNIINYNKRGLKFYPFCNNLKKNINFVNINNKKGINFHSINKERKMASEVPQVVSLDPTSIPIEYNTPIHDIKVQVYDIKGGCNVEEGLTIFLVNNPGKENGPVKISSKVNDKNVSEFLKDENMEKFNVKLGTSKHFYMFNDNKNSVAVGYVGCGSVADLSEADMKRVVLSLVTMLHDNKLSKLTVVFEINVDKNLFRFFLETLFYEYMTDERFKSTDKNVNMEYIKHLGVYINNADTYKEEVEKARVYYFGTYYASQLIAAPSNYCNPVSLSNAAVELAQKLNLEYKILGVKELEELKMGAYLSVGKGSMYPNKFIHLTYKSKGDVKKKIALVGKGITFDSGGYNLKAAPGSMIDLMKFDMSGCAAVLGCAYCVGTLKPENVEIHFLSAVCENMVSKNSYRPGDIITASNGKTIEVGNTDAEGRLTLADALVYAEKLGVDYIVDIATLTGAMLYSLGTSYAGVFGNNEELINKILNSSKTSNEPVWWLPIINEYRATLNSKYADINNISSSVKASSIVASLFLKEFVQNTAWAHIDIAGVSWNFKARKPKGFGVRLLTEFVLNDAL

inhibition, inactive:
CC(C)CSc1nnc2[nH]c(=O)cc(N)n12 -1.75%
CCOC(=O)c1oc2cc(O)ccc2c(=O)c1-c1ccc(OC)cc1 14.6%
Fc1c(F)c(F)c(N/N=C/c2c[nH]c3ccccc23)c(F)c1F -1.25%
COC(=O)N/N=C/c1c[nH]c2ccccc12 14.5%
COc1cccc(NC(=O)Nc2nnc(CC(=O)NCc3ccccc3)s2)c1 8.42%
COc1ccc(NC(=O)CSc2ncc(-c3ccc(F)cc3)n2Cc2ccco2)cc1 -16.2%
CCCOC(=O)c1c(NC(=O)C2CCCO2)sc(C(=O)OC)c1C (configuration not stated) 8.59%
COc1ccc(-c2ccnc(SCC(=O)Nc3ccccn3)n2)cc1 7.81%
CC1CCCCN1C(=O)CSc1nc(-c2ccccc2)cn1N (configuration not stated) 14.6%
Cc1cc(-c2ccccc2)nc(SCC(=O)N2CCCC2)n1 1.7%
O=C(CSc1nc(O)cc(=O)n1-c1ccccc1)Nc1ccccn1 14.8%
O=C(N1CCC(O)(c2cccnc2)CC1)C12CC3CC(CC(C3)C1)C2 3.02%
Cc1oc(C(C)(C)C)cc1C(N)=O 5.9%
Cc1c(N(C(=O)CNC(=O)c2ccccc2)C2(C(=O)NC3CCCCC3)CCCCC2)c(=O)n(-c2ccccc2)n1C -1.39%
Clc1ccc(Nc2ccc(-n3ccnc3)nn2)cc1Cl 2.24%
Cc1cc(C(=O)NCc2cccs2)n(-c2ccccc2)n1 -1.13%
COc1ccccc1NC(=S)NC(=O)c1c(-c2ccccc2Cl)noc1C -2.71%
CC(C)NC(=O)/C(C#N)=C\c1ccc(N(C)C)o1 38%
CC(C)NC(=O)/C(C#N)=C/c1ccc(N(C)C)o1 48.4%
Cc1nn(CC(=O)N2CC(=O)Nc3ccccc32)c(C)c1[N+](=O)[O-] 1.29%
CCOC(=O)c1sc(NC(=S)NC(=O)C2CCCC2)cc1C -3.81%
O=C(O)C1CCCN(S(=O)(=O)c2ccc(Br)s2)C1 (configuration not stated) -0.9%
Cc1ccc(-c2nn(Cc3ccccc3)cc2/C=C/C(=O)O)cc1 38.8%
O=C(O)/C=C/c1cn(Cc2ccccc2)nc1-c1ccccc1 22.2%
O=C(O)/C=C\C(=O)Nc1ccc(Oc2ccccc2)cc1 15%
O=C(O)/C=C/C(=O)Nc1ccc(Oc2ccccc2)cc1 -0.33%
CCS(=O)(=O)N1CCC(C(=O)NCc2ccc(OC)cc2)CC1 5.05%
NC(=O)C1CCN(c2nc(-c3ccccc3)nc3c2oc2ccccc23)CC1 -0.35%
CCC(C)[C@H](Nc1nc(-c2ccccc2)nc2c1oc1ccccc12)C(=O)O (some centres not stated) 51.5%
CCc1nc(N[C@H](C(=O)O)C(C)C)c2oc3ccccc3c2n1 3.02%
O=C(O)CSc1nc(-c2ccccc2)nc2c1oc1ccccc12 28.6%
CCOC(=O)C1CCN(c2nc(-c3ccccc3)nc3c2oc2ccccc23)CC1 41.7%
Cc1nc(SCC(=O)O)c2oc3ccccc3c2n1 1.07%
COc1ccc(N=C2NC(=O)/C(=C/C=C/c3ccccc3)S2)cc1 3.51%
CCc1ccc(C2CC(c3ccc(Cl)cc3)n3nc(N)nc3N2)cc1 (configuration not stated) -1.74%
CCC(CC)Nc1ccc(C(CC(N)=O)NC(=O)Cc2ccc(Br)cc2)cc1[N+](=O)[O-] (configuration not stated) -4.54%
CN(C)c1ccnc2sc(C(=O)NCc3ccccc3)c(N)c12 -4.21%
Cc1ccc(NC(=O)CCC(=O)OCC(=O)c2ccc(Oc3ccc([N+](=O)[O-])cc3)cc2)c(C)c1 13.8%
CC(C)c1nnc(NC(=O)CSc2nnc(NC(=O)c3c(F)cccc3F)s2)s1 2.85%
O=C(CSc1nnc(NC(=O)c2ccco2)s1)Nc1ccc(F)cc1 -1.02%
COc1ccc(NC(=O)CSc2nnc(NC(=O)c3ccco3)s2)cc1 22.5%
Cc1cccc(C)c1NC(=O)CSc1nnc(NC(=O)c2ccccc2C(=O)O)s1 19.1%
C=CCn1cnc2sc(C(=O)Nc3ccccc3OC)c(C)c2c1=O 7.04%
Clc1ccc(-c2cc(COc3ccc4ccccc4c3)no2)cc1 -2.54%
COc1ccc(C(=O)CSc2nc(N)nc(SC)c2C#N)cc1 -5.8%
CCN1C(=O)/C(=C\c2ccc(-c3ccc([N+](=O)[O-])cc3OC)o2)SC1=Nc1cccc(C(=O)O)c1 28.7%
CN1C(=O)/C(=C/c2ccco2)SC1=Nc1ccc(N2CCOCC2)cc1 -4.86%
CCOC(=O)c1sc(-c2ccccn2)nc1C 10.5%
C/C(O)=C(\C#N)c1nc2ccccc2[nH]1 1.5%
CCN(CC)S(=O)(=O)c1ccc(Cl)c(NC(=O)CCCCl)c1 8.77%
NC(=O)C1CCN(C(=O)c2ccc(CS(=O)(=O)c3c(Cl)cccc3Cl)o2)CC1 1.58%
CCCCn1c(N)c(Br)c(=O)[nH]c1=O 10%
COc1cc(OC)c(OC)cc1/C=N/NC(=O)CC1C(=O)NN=C1C (configuration not stated) 53.3%
CCOc1cccc(/C=N/NC(=O)CC2C(=O)NN=C2C)c1O (configuration not stated) 3.72%
COc1cc(/C=N/NC(=O)CC2C(=O)NN=C2C)ccc1O (configuration not stated) 10.4%
COc1ccc(OC)c(/C=N/NC(=O)CC2C(=O)NN=C2C)c1 (configuration not stated) -164%
CCCn1c(C2CC(=O)N(c3ccc(C)cc3)C2)nc2ccccc21 (configuration not stated) 4.53%
O=C(Nc1cccc(F)c1)/C(=C\c1cccnc1)NC(=O)c1cccs1 7.11%
CC1=C(C#N)C(=O)NC(=O)/C1=C\c1ccc(-c2cc(C)c(C)cc2[N+](=O)[O-])o1 24.2%
CC1=C(C#N)C(=O)NC(=O)/C1=C/c1ccc(-c2ccc(S(N)(=O)=O)cc2)o1 35.6%
CC(=O)c1c(O)cc(=O)n(-c2ccccc2)c1-c1ccc(C)cc1 0.53%
CC(=O)c1c(O)cc(=O)n(-c2ccccc2)c1-c1ccc(Cl)cc1 -10.1%
